From PubChem BioAssay (EPA / NIEHS) come the findings set out here.

For assay [1], the target named is Myc proto-oncogene protein (Homo sapiens) (UniProt P01106). Description: ATG_Myc_CIS: Attagene CIS-FACTORIAL HepG2 Assay for human Myelocytomatosis (Myc) Proto-Oncogene Transcription Factor (AID 2282990). Particulars: HepG2, Attagene cis-reporter transcription factor activity; actives raise or lower the signal. The method, boiled down: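 HepG2, transient MRTU transfection (cis promoters, endogenous TFs); 24 h dosing; TriZol RNA → oligo(dT) RT → PCR → 6-FAM primer extension → HpaI cut → CE. Bidirectional fit vs DMSO.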

The nature of assay [2]: ATG_NF_kB_CIS: Attagene CIS-FACTORIAL HepG2 Assay for human Nuclear Factor Kappa B (NF-kB) (AID 2282991). Particulars: HepG2 Attagene cis-factorial NF-kB reporter mRNA; actives raise or lower the signal. The method, boiled down: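 Fluorescence of labelled RT-PCR products separated by capillary electrophoresis gives reporter mRNA levels from transfected HepG2 cells exposed 24 h; values are fitted in both directions relative to DMSO.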

A short description of assay [3]: ATG_NRF2_ARE_CIS: Attagene CIS-FACTORIAL HepG2 Assay for human Nuclear Factor Erythroid 2 Related Factor 2 (NFR2) response to Antioxidant Response Elements (ARE) (AID 2282992). As to conditions: HepG2 Attagene ARE/NRF2 reporter, transcription factor activity; actives raise or lower the signal. The method, boiled down:
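Multiplexed reporter mRNA profiling in HepG2 after a 24 h chemical exposure. Curves fitted in both directions relative to DMSO negative control.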

The nature of assay [4]: ATG_Oct_MLP_CIS: Attagene CIS-FACTORIAL HepG2 Assay for human Octamer-Binding Transcription Factor (Oct) (AID 2282993). Particulars: HepG2 Attagene cis-factorial Oct reporter, mRNA; actives raise or lower the signal. The method, boiled down: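 Cells of the HepG2 line express promoter-controlled reporter sequences whose mRNA levels, after 24 h treatment, are measured by RT-PCR and capillary electrophoresis. Increases and decreases are scored relative to DMSO.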

Assay [5] deals with Cellular tumor antigen p53 (Homo sapiens) (UniProt P04637). In words: ATG_p53_CIS: Attagene CIS-FACTORIAL HepG2 Assay for human p53 Transcription Factor (AID 2282994). As to conditions: HepG2 p53 cis-element reporter, Attagene mRNA; actives raise or lower the signal. The gist of the method: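 Multiplexed reporter mRNA assay in human HepG2 liver cells; cis-regulated units report endogenous factor activity. Values come from bidirectional curve fitting against DMSO negative control after 24 h treatment.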

Assay [6] can be described thus: BSK_3C_TissueFactor: BioMAP Diversity Plus: 3C Assay for Tissue Factor Biomarker Activity (AID 2282997). As to conditions: BioMAP 3C HUVEC, tissue factor biomarker readout; actives raise or lower the signal. The method, boiled down: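 ELISA read-out of Tissue Factor levels on human umbilical vein endothelium collected 24 h after chemical dosing. Gain or loss of signal was fitted relative to DMSO.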

The nature of assay [7]: BSK_3C_uPAR: BioMAP Diversity Plus: 3C Assay for Urokinase-type plasminogen activator receptor (uPAR) Biomarker Activity (AID 2282998). As to conditions: BioMAP 3C HUVEC, uPAR biomarker ELISA; actives raise or lower the signal. The gist of the method:
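Endothelial primary cells of human umbilical vein origin received test chemical; 24 h later uPAR was assayed by ELISA. Fitting was bidirectional, DMSO as negative control.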
Background: In an ELISA, binding on a coated surface is turned into a signal by an enzyme label.

Assay [8] can be described thus: BSK_3C_VCAM1: BioMAP Diversity Plus: 3C Assay for Vascular cell adhesion molecule 1 (VCAM1) Biomarker Activity (AID 2282999). Particulars: BioMAP 3C HUVEC, VCAM1 ELISA, cytokine-stimulated; actives raise or lower the signal. The gist of the method: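 Endothelial cells from human umbilical vein are treated with test chemical. At 24 h, VCAM-1 is measured by ELISA, and responses in either direction are fitted relative to DMSO.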

Assay [9] in a line: BSK_4H_Eotaxin3: BioMAP Diversity Plus: 4H Assay for Eotaxin 3 Biomarker Activity (AID 2283000).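 For outcome: CCL26 protein level quantified by ELISA in parallel with SRB cytotoxicity check.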 Particulars: primary human endothelial cells (HUVEC); actives raise or lower the signal. The method, boiled down:
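Chemicals were added to human umbilical vein endothelium cultures, and Eotaxin-3 was quantified by ELISA at 24 h. Values were derived by bidirectional fitting with DMSO serving as negative control and activity baseline.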

For assay [10], the target named is human Peroxisome Proliferator-activated Receptor alpha (PPARa), PPARA (gene 5465) (UniProt Q07869). In words: ATG_PPARa_TRANS: Attagene TRANS-FACTORIAL HepG2 Assay for human Peroxisome Proliferator-activated Receptor alpha (PPARa) (AID 2283001; active = hit-call score of the fitted dose curve at least 0.9, where 1 is the maximum). The method, boiled down: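 Reporter transcripts from GAL4-UAS units in transfected HepG2 were quantified 24 h after dosing. Detection used reverse transcription, PCR, fluorescent primer extension and capillary electrophoresis, with DMSO as baseline.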

The target of assay [11] is human Peroxisome Proliferator-activated Receptor delta (PPARd), PPARD (gene 5467) (UniProt Q03181). Description: ATG_PPARd_TRANS: Attagene TRANS-FACTORIAL HepG2 Assay for human Peroxisome Proliferator-activated Receptor delta (PPARd) (AID 2283002; active = hit-call score of the fitted dose curve at least 0.9, where 1 is the maximum). The method, boiled down: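 Transient HepG2 transfection (multiple GAL4-UAS RTUs, chimeric receptor-Gal4); 24 h dosing; total RNA → oligo(dT) RT → PCR → 6-FAM primer extension → HpaI cut → CE. Positive direction vs DMSO.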

Read-out in assay [12]: Intercellular Adhesion Molecule 1 (ICAM1), ICAM1 (gene 3383)
Description: BSK_3C_ICAM1: BioMAP Diversity Plus: 3C Assay for Intercellular Adhesion Molecule 1 (ICAM1) Biomarker Activity (AID 2283003). As to conditions: primary human endothelial cells (HUVEC); actives raise or lower the signal. The gist of the method:
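Primary human umbilical vein endothelial cells in the BioMAP 3C system were exposed to chemicals for 24 h, then ICAM-1 was quantified by ELISA. Activity was fitted bidirectionally against the DMSO negative control baseline.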

Assay [13] can be described thus: BSK_3C_Proliferation: Cell Proliferation Assessment in the BioMAP Diversity Plus: 3C Assay (AID 2283006).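 For AC50: potency may reflect either rise or fall in cell number versus DMSO.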 As to conditions: primary human endothelial cells (HUVEC). The method, boiled down: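 Human umbilical vein endothelial cells were grown sub-confluent and exposed to chemical for 48 h, then fixed with 10% TCA and stained with 0.1% sulforhodamine B; absorbance at 560 nm gave relative cell number, fitted bidirectionally against DMSO baseline.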

In assay [14] the target is Peroxisome proliferator-activated receptor gamma (Homo sapiens) (UniProt P37231). In words: ATG_PPARg_TRANS: Attagene TRANS-FACTORIAL HepG2 Assay for human Peroxisome Proliferator-activated Receptor-gamma (PPARg) (AID 2283007; active = hit-call score of the fitted dose curve at least 0.9, where 1 is the maximum). The method, boiled down: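 Twenty-four hours after chemical dosing of transiently transfected HepG2 cells, isolated RNA was converted to cDNA, reporter sequences amplified and 6-FAM-labelled, then HpaI-digested and analysed by capillary electrophoresis. Signal increase against DMSO was fitted.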

In assay [15] the target is Nuclear receptor subfamily 1 group I member 2 (Homo sapiens) (UniProt O75469). Description: ATG_PXR_TRANS: Attagene TRANS-FACTORIAL HepG2 Assay for human Pregnane X Receptor (PXR) (AID 2283008; active = hit-call score of the fitted dose curve at least 0.9, where 1 is the maximum). The method, boiled down:
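Measures mRNA induction of a GAL4-UAS-driven reporter in human HepG2 cells transiently expressing PXR fused to Gal4, following 24 h treatment. DMSO served as negative control and baseline.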

Assay [16] addresses human RAR-related Orphan Receptor beta (RORb), RORB (gene 6096) (UniProt Q92753). Description: ATG_RORb_TRANS: Attagene TRANS-FACTORIAL HepG2 Assay for human RAR-related Orphan Receptor beta (RORb) (AID 2283010; active = hit-call score of the fitted dose curve at least 0.9, where 1 is the maximum). The gist of the method:
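HepG2 cells were transiently transfected with multiplexed GAL4-UAS reporter units expressing chimeric nuclear receptor–GAL4 proteins, then dosed for 24 h. Reporter mRNA was quantified by RT-PCR with fluorescent labelling and capillary electrophoresis; gain of signal was fitted relative to DMSO.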

The target of assay [17] is human RAR-related Orphan Receptor gamma (RORg), RORC (gene 6097) (UniProt P51449). Description: ATG_RORg_TRANS: Attagene TRANS-FACTORIAL HepG2 Assay for human RAR-related Orphan Receptor gamma (RORg) (AID 2283011; active = hit-call score of the fitted dose curve at least 0.9, where 1 is the maximum). The method, boiled down: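 First, HepG2 liver cells were transfected with GAL4-UAS-driven reporter constructs and the RORg-Gal4 fusion. Next, they were treated with chemical for 24 h. Finally, reporter mRNA was quantified by RT-PCR and capillary electrophoresis, with upward activity fitted against DMSO.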

In assay [18] the target is Retinoic acid receptor RXR-alpha (Homo sapiens) (UniProt P19793). In words: ATG_RXRa_TRANS: Attagene TRANS-FACTORIAL HepG2 Assay for human Retinoid X Receptor alpha (RXRa) (AID 2283012; active = hit-call score of the fitted dose curve at least 0.9, where 1 is the maximum). The gist of the method:
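HepG2 cells transiently transfected with multiplexed GAL4-UAS reporter units and chimeric NR-GAL4 fusions, dosed 24 h. Reporter mRNA measured by RT-PCR, FAM labelling, HpaI digestion and capillary electrophoresis; gain-of-signal fitted relative to DMSO baseline.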

The target of assay [19] is human Retinoic Acid Receptor gamma (RARg), RARG (gene 5916) (UniProt P13631). Description: ATG_RARg_TRANS: Attagene TRANS-FACTORIAL HepG2 Assay for human Retinoic Acid Receptor gamma (RARg) (AID 2283009; active = hit-call score of the fitted dose curve at least 0.9, where 1 is the maximum). The gist of the method: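 HepG2 cells transiently transfected with multiplexed reporter units expressing chimeric RARg-GAL4 and GAL4-UAS-driven reporters; 24 h compound exposure. Reporter mRNA quantified by RT-PCR with fluorescent labelling and capillary electrophoresis; gain-of-signal fitted relative to DMSO baseline.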

Where “and” joins values, the source holds several entries; their conditions need not be identical. Equal values may be shown once. Results filed as inconclusive are left out. Some compounds were tested as several samples or in several runs, with calls that do not always agree. Calls of active or inactive are those of the source. Rule for the calls, unless noted: active = hit-call score of the fitted dose curve at least 0.9, where 1 is the maximum; inactive = score below 0.9.

Chain of Myc proto-oncogene protein (Homo sapiens) (P01106 whole entry, looked up): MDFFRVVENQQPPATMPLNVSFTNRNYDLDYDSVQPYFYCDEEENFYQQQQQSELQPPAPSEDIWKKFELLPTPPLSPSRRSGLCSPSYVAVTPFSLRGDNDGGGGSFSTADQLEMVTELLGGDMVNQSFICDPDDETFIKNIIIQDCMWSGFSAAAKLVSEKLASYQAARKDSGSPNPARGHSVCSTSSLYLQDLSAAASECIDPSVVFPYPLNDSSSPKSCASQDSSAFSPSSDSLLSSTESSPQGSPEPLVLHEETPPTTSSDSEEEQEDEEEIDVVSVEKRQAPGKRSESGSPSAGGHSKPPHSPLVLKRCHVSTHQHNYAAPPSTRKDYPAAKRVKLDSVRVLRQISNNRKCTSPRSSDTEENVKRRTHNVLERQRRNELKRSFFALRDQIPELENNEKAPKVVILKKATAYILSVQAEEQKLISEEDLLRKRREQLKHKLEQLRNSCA
Chain of human Peroxisome Proliferator-activated Receptor delta (PPARd), PPARD (gene 5467) (Q03181 whole entry, looked up, the tested form may be a part): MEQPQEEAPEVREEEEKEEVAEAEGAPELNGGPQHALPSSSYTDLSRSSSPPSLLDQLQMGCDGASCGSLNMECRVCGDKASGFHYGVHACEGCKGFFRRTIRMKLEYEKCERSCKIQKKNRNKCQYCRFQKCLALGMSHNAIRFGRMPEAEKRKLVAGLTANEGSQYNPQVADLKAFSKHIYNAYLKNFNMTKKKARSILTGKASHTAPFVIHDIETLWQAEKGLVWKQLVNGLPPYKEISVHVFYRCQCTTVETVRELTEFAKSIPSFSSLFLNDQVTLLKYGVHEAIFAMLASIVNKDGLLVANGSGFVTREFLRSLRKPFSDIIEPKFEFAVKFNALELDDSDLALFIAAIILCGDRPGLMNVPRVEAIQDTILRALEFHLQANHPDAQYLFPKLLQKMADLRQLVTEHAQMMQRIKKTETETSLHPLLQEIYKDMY
Chain of Retinoic acid receptor RXR-alpha (Homo sapiens) (P19793 whole entry, looked up, the tested form may be a part): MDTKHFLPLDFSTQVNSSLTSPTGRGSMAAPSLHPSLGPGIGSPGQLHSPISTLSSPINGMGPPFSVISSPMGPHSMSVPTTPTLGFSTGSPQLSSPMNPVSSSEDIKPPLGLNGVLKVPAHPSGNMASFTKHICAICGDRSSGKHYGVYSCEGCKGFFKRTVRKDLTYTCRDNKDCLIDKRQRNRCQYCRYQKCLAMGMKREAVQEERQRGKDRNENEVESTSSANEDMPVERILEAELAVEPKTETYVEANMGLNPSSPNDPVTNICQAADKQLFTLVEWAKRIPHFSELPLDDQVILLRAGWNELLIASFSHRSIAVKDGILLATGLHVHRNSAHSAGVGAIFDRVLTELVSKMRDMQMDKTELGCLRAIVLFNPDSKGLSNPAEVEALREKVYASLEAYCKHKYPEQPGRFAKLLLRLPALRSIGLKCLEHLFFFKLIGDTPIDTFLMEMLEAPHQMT
Chain of Cellular tumor antigen p53 (Homo sapiens) (P04637 whole entry, looked up): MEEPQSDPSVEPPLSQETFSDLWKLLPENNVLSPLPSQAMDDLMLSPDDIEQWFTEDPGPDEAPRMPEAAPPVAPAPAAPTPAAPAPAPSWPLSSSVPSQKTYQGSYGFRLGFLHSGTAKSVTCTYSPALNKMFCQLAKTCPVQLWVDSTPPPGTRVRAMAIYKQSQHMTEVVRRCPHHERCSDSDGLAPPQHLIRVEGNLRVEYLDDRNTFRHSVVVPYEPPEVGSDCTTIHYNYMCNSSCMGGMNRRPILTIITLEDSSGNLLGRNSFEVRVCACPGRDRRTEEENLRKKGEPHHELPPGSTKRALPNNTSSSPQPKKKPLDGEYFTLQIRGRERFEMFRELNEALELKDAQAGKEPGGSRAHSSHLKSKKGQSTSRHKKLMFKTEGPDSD
Chain of human RAR-related Orphan Receptor gamma (RORg), RORC (gene 6097) (P51449 whole entry, looked up, the tested form may be a part): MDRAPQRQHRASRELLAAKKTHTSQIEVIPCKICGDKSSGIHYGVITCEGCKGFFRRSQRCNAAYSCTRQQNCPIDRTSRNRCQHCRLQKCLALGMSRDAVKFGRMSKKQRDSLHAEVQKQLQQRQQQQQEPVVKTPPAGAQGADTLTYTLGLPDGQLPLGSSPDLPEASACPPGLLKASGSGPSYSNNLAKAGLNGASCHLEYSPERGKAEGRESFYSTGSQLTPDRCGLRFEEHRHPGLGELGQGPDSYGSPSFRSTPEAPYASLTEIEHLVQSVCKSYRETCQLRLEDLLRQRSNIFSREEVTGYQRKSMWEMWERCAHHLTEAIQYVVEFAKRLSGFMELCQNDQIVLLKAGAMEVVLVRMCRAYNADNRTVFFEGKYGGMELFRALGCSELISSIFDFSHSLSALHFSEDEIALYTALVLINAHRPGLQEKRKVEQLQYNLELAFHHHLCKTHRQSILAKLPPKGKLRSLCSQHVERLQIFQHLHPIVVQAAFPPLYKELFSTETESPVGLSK
Chain of human Peroxisome Proliferator-activated Receptor alpha (PPARa), PPARA (gene 5465) (Q07869 whole entry, looked up, the tested form may be a part): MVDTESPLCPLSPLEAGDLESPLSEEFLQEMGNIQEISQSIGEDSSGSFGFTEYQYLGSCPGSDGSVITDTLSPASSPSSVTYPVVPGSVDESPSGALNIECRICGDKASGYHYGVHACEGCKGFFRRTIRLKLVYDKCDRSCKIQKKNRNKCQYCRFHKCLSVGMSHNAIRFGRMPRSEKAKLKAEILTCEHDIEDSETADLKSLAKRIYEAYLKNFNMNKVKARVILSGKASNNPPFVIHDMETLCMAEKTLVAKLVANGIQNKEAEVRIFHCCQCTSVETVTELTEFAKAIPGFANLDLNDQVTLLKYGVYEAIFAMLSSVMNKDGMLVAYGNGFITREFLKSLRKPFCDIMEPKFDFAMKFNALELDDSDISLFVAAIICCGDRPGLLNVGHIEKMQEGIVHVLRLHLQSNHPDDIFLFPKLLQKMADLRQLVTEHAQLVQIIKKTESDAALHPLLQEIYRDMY
Chain of Nuclear receptor subfamily 1 group I member 2 (Homo sapiens) (O75469 whole entry, looked up, the tested form may be a part): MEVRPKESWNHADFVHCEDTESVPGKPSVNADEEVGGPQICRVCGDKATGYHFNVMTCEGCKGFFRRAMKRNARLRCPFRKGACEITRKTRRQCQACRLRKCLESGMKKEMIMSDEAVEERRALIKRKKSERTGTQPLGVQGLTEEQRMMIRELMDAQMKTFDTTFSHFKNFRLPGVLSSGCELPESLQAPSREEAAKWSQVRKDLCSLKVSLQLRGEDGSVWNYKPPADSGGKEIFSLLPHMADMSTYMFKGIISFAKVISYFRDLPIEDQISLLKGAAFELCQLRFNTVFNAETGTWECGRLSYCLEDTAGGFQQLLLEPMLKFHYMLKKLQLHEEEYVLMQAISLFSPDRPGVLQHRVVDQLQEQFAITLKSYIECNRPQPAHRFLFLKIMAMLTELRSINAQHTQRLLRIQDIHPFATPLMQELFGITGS
Chain of human RAR-related Orphan Receptor beta (RORb), RORB (gene 6096) (Q92753 whole entry, looked up, the tested form may be a part): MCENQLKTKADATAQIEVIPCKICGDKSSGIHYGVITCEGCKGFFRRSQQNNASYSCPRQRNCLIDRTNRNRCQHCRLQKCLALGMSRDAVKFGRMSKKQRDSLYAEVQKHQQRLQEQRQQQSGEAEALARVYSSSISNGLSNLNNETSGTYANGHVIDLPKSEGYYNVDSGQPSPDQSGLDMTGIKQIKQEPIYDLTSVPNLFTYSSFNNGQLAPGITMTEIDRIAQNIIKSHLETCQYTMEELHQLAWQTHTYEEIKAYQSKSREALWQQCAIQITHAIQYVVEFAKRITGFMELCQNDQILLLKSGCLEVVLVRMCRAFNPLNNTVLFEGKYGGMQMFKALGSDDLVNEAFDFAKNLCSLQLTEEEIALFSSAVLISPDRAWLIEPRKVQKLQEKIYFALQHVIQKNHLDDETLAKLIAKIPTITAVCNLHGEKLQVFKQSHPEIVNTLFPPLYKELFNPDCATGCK
Chain of human Retinoic Acid Receptor gamma (RARg), RARG (gene 5916) (P13631 whole entry, looked up, the tested form may be a part): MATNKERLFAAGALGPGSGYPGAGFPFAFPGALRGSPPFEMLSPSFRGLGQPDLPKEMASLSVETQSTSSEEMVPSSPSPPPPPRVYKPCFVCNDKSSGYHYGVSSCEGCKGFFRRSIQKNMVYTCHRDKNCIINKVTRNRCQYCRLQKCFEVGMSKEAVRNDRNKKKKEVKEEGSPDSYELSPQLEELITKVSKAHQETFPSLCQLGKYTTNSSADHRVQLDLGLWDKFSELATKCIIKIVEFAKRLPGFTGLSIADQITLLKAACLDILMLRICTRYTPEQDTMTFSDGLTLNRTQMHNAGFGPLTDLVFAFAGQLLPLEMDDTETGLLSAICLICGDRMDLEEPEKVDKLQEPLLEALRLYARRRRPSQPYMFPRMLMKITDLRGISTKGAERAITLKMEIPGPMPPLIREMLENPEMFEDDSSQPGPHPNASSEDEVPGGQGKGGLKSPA
Chain of Peroxisome proliferator-activated receptor gamma (Homo sapiens) (P37231 whole entry, looked up): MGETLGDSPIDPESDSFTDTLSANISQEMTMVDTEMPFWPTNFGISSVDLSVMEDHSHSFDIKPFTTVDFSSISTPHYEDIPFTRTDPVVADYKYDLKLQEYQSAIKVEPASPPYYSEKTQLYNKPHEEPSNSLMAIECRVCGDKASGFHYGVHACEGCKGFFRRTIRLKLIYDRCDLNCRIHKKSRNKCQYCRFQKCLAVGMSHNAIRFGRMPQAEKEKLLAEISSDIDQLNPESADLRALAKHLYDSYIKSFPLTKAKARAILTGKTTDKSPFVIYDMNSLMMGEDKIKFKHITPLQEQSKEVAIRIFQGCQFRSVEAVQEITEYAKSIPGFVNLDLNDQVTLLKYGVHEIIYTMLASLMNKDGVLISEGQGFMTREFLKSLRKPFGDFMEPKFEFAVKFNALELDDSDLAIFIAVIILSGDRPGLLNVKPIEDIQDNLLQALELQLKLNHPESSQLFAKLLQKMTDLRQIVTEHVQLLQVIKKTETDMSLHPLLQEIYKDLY

In the case of `COc1cc(OC)nc(NC(=O)NS(=O)(=O)c2ncccc2C(=O)N(C)C)n1`, the compound was classed as inactive in [1], in [2], in assay [3], in assay [4], in [5] and in [6]. Besides, the outcome in assay [7], in assay [8], in assay [9], in [10], in assay [11] and in assay [12] was inactive. Besides, the outcome in assay [13], in assay [14], in assay [16], in assay [17] and in assay [18] was inactive. In assay [15], the AC50 – broadly, the concentration giving half of the maximal activity seen – is 100 µM (active).

For `Oc1ccc(-c2ccccc2)cc1`, the AC50 in assay [1] is 176 µM (active); in [3], 100 µM (active); in assay [4], 73.8 µM (active); in [5] it was 27.9 µM (active); in assay [6] it was 20 µM (active). Moreover, the compound was classed as inactive in assay [2], in assay [7], in assay [8], in [9], in [10] and in assay [11]. In addition, the result in assay [12], in [13], in assay [15], in [19] and in assay [18] was inactive.

For the compound `C=C(C)C(=O)[O][Sn]([CH2]CCC)([CH2]CCC)[CH2]CCC`, the call in [1], in assay [2], in assay [5], in [10] and in assay [11] was inactive. For the same compound, the AC50 in [3] is 0.26 µM (active); in assay [4], 0.412 µM (active); in assay [6], 0.148 µM (active); in [7], 0.148 µM (active); in assay [8], 0.148 µM (active); in assay [9], 0.254 µM (active). For the same compound, the AC50 is 0.155 µM (active) in assay [12], 0.148 µM (active) in [13], 0.286 µM (active) in [15] and 0.00348 µM (active) in [18].

With `CC(C)(C)CC(C)(C)c1ccc(O)cc1`, the outcome in assay [1], in [2], in assay [4], in [5], in assay [11] and in assay [15] was inactive. The result in assay [16], in assay [17] and in [18] was inactive. Also, the AC50 in assay [3] is 11 µM (active) [middle of 4 runs]; in [5] it was 16 µM (active) and 16.4 µM (active); in [6], 7.99 µM (active); in assay [7], 7.17 µM (active); in assay [8], 6.92 µM (active); in [9], 8.11 µM (active). Further, the AC50 in [12] is 10.8 µM (active); in assay [13], 7.69 µM (active); in [15] it was 8.34 µM (active) and 7.58 µM (active) and 5.92 µM (active).
